F508del corr = CFTR F508del correction in bronchial cells. CFBE cells, YFP halide quenching; stimulated with forskolin plus potentiator P3; % fluorescence drop versus neutral controls. activity (quench increase), % at 7.58 µM. hit rate 0.36% among 350,000. AID 720511;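 active means mean added fluorescence quench of at least 8% versus neutral control, with both replicates also reaching 8%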;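 further: cells transiently co-express mutant CFTR-F508del with the halide-sensitive YFP; corrector assay measuring rescue of mutant channel to the surface after 24 h compound exposure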
Vif inh = HIV Vif inhibition; HEK293T cells, Vif self-association by quenched fluorescence, imaging, 24 h; inhibition, % at 7.49 µM; hit rate 0.35% among 340,000; in the data active means inhibition above about 50%, passing the limit was not always enough
FGF22 binding = shifts melting point of recombinant human FGF22. activity (Tm shift, normalised), % at 9.99 µM. recombinant FGF22 thermal shift, SYPRO orange fluorescence; percent of sucrose octasulfate shift, DMSO zero. AID 651658. hit rate 1.5% among 340,000;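 active means mean Tm shift, scaled 0 neutral to 100 positive control, at about 1.3% or above, every replicate too, limit read from the data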
Target sequence (Q9HCT0 whole entry, looked up): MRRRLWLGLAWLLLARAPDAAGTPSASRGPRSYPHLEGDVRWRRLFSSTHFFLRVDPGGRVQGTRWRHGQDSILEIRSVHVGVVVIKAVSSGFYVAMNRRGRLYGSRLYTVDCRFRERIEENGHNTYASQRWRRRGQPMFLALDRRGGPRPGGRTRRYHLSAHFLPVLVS
* marks the source's active call; other numbers are inactive results; x = no result given. A selection: hits, their analogues and other compounds. The true share with any hit is near 1.7%.

SMILES	F508del corr	Vif inh	FGF22 binding
Cc1cc(C(=O)N2CC=C(c3ccccc3)CC2)c2ccccc2n1	9.9*	x	0
O=C(c1cc(=O)c2ccccc2o1)N1CCN(c2ccccc2F)CC1	3	-2	0
C[C@@H]1CCC(=O)N(C[C@@H](C)CSc2ccc(Br)cc2)CC1	0	-3	43*
Cc1ccc(NC(=O)Nc2ccc([N+](=O)[O-])cc2)nc1	2	3	0
COc1ccc2c3c(n(C)c2c1)[C@@H](CO)N(S(=O)(=O)c1ccc(C)cc1)CC31CN(S(=O)(=O)c2ccc(C)cc2)C1	1	x	x
O=C(N/N=C/c1ccc[nH]1)c1ccccc1OCc1ccccc1Cl	1	-7	43*
CC(C)NC(=O)N[C@@H]1CC[C@@H](CCn2cc(-c3ccc(F)cc3)nn2)O[C@H]1CO	1	x	0
CC(C)C#Cc1ccc2c(c1)O[C@@H](CN(C)Cc1cncnc1)[C@@H](C)CN([C@H](C)CO)S2(=O)=O	1	x	0
COc1ccc(-c2cnc3nc(/N=C/N(C)C)nn3c2/N=C/N(C)C)cc1	0	-4	43*
COc1ccccc1-c1nc(C#N)c(NCCCn2ccnc2)o1	1	-2	0
CN1C(=O)c2cc(NC(=O)C3CCC3)ccc2OC[C@H]2O[C@H](CC(=O)NCC3CCCCC3)CC[C@@H]21	-1	x	0
O=C(Cn1nnc(-c2cccs2)n1)NCc1cccs1	-2	-1	43*
O=C(C[C@@H]1CC[C@@H](NS(=O)(=O)c2ccc(F)cc2)[C@@H](CO)O1)N1CCc2ccccc2C1	4	x	0
CCCc1nnc(NC(=O)c2cc3ccccc3oc2=O)s1	x	-16	x
COc1ccc(-c2cc(C(=O)N(C)Cc3cccc(OC)c3OC)c3ccccc3n2)cc1OC	3	1	0
CSc1ccccc1C(=O)N1CCN(c2cccc(Cl)c2)CC1	-1	-9	43*
C[C@@H]1CN([C@H](C)CO)C(=O)c2cc(NS(=O)(=O)c3cn(C)cn3)ccc2O[C@@H]1CN(C)Cc1ccccc1	-1	x	0
C[C@@H]1CN([C@@H](C)CO)C(=O)c2cccc(NC(=O)Nc3ccc4c(c3)OCO4)c2O[C@H]1CN(C)Cc1ccc(C(F)(F)F)cc1	0	x	-1
CC1CCCC(NC(=O)CN2C(=O)COc3ccccc32)C1C (stereo not drawn)	1	-3	0
C[C@H]1CCCCO[C@@H](CN(C)CC2CCCCC2)[C@@H](C)CN([C@@H](C)CO)C(=O)c2cc(NC(=O)Nc3ccc4c(c3)OCO4)ccc2O1	3	x	1.7*
CC(C)CC(=NNC(=O)c1ccncc1)c1cc(Cl)ccc1O	16*	55*	0
COc1cccc(C#Cc2ccc([C@@H]3[C@H](CO)N4C(=O)CN(C(=O)Cc5cccnc5)C[C@@H]34)cc2)c1	0	x	x
O=C(C[C@H]1CC[C@@H](NC(=O)Nc2ccccc2F)[C@@H](CO)O1)NCc1ccc(Cl)cc1	1	x	0
CC(Oc1ccccc1)c1ccnc2nc(N3CCOCC3)nn12 (stereo not drawn)	2	6	43*
COc1ccc(S(=O)(=O)Nc2ccc3c(c2)C(=O)N([C@@H](C)CO)C[C@H](C)[C@@H](CN(C)Cc2ccc(Cl)c(Cl)c2)OCCCC[C@H](C)O3)cc1	5	x	-1
SMILES	F508del corr	Vif inh	FGF22 binding
COc1cccc(-c2ccc([C@H]3[C@H](CO)N(C(C)=O)C34CN(C(C)=O)C4)cc2)c1	1	x	0
Cc1ccc(S[C@]2(C(=O)NC(C)C)CC(=O)N(C3CCCCC3)[C@@H]2c2ccc(CO)cc2I)cc1	4	x	-1
COC(=O)c1sccc1NC(=O)c1c(-c2ccccc2)noc1C	x	-19	x
O=C(C[C@H]1CC[C@H](NS(=O)(=O)c2ccc(F)cc2)[C@@H](CO)O1)NCc1ccc(Cl)c(Cl)c1	-2	x	0
CC1CC2(C)Oc3ccccc3CC2C(C)C1CNCCCN(C)C (stereo not drawn)	-5	-1	43*
Cc1cc(NS(=O)(=O)c2ccc(NC(=O)c3ccc(Cl)cc3Cl)cc2)no1	0	55*	0
CO[C@@H](CN(C)Cc1nccs1)[C@H](C)CN([C@H](C)CO)S(=O)(=O)c1ccc(C)cc1	1	x	0

Screens: PubChem BioAssay, Broad Institute
